# Experimental data as given in PubChem BioAssay (NCI).
# Compounds without any hit were thinned out: in the full panel of roughly 83,000, 20% have a hit.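 48-hour exposure, single concentration, 96-well plates; percent growth endpoint where 0 means no net growth. Active: below 10.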 Values without a mark were called inactive. Activity calls are given as the source filed them.
# Tested on: SK-MEL-2 melanoma
# Test: NCI-60 one-dose screen, 48 h (100 = growth as untreated, 0 = no growth, -100 = all killed)
# Conditions: 10 µM
# Description: Growth inhibition of the SK-MEL-2 human tumor cell line is measured as a screen for anti-cancer activity. Cells are grown in 96 well plates and exposed to the test compound for 48 hours. Compounds are tested at a single concentration, which is 10^-5 M for most compounds. The reported endpoint is percent growth (GI% or GIPRCNT), where numbers from 0 - 100% represent growth inhibition, and numbers from -100% - 0 represent cell death. For example, a value of 40 represents 60% growth inhibition. A value of 0 means no net growth occurred over the course of the experiment. A value of -40 indicates 40% of cells at the beginning of the experiment died by the end of the experiment. A value of -100 means all cells are dead at the end of the experiment.
# NCI-60 Human Tumor Cell Lines Screen was performed using the standard one-dose NCI protocol, which is described in more detail at https://dtp.cancer.gov/discovery_development/nci-60/default.htm.
# Compounds with GIPRCNT values below 10 were considered active. Activity score was based on GIPRCNT using the following formula: […]
# Score is 0 for GIPRCNT values of 100 or above, 50 for GIPRCNT values of 0, and 100 for GIPRCNT values of -100.
row,SMILES,growth
1,Cc1cccc2c1O/C(=C\c1ccc([N+](=O)[O-])o1)C2=O,-62.8% (active)
2,CC1(C)OC2=C(CC1Br)C(=O)C(=O)c1ccccc12 (stereo not given),-42.9% (active)
3,O=C(c1cccs1)c1ccccc1Cc1ccccc1,96.1%
4,COc1ccc(Nc2cc(C)nc(NCCCNc3ccnc4cc(Cl)ccc34)n2)cc1,-94.6% (active)
5,COc1ccc(-c2ccc3cc(C(=O)Nc4ccc(O)c(C(=O)/C=C/c5cc(OC)c(OC)c(OC)c5)c4)ccc3c2)cc1,99.5%
6,c1ccc(CNc2ncnc3scc(-c4cccs4)c23)nc1,72.2%
7,COc1cc(Cl)cc(-c2nn(-c3cccc(NC(=O)c4ccc(Cl)c(Cl)c4)c3)cc2-c2ccncc2)c1,78.4%
8,Cc1nc2ccc(CN(C)c3ccc(C(=O)N[C@@H](CCC(=O)O)C(=O)O)s3)cc2c(=O)[nH]1,105%
9,O=c1c2ccccc2nc(SCCN2CCCCC2)n1CCc1ccccc1,102%
10,O=C1N=NC2=C1c1c3ccccc3c(O)n1CC2,110%
11,CCCCCCCCCCCCCC[n+]1ccc(C(N)=O)cc1,-32.4% (active)
12,COc1ccc(N2C(=O)C3c4[nH]c5ccc(OCc6ccccc6)cc5c4C4CCC(C(C)C)CC4C3C2=O)cc1 (stereo not given),101%
13,O=C(CC(c1ccccc1)N1CCOCC1)c1ccccc1 (stereo not given),94.7%
14,O=C(Nc1nc2ccc(F)cc2s1)c1cc(-c2ccc(F)cc2)n2nc(-c3ccccc3)cc2n1,111%
15,NC(=S)N=Nc1c(O)c2ccccc2c2ccccc12,89%
16,COc1cccc(Cn2c(-c3nonc3N)nc3ccccc32)c1,-12.2% (active)
17,COc1cc(-c2cc(-c3cc4c([nH]c5ccccc54)c(-c4cc(OC)c(OC)c(OC)c4)n3)cc(-c3ccccc3)n2)cc(OC)c1OC,46%
18,CCCCCCNC(=O)Oc1ccc(/C(=C(/CC)Cc2ccccc2)c2ccc(OCCN3CCCCC3)cc2)cc1,91.3%
19,C#Cc1ccc(-n2c(/C=C/c3ccc(C(F)(F)F)cc3)nc3ncccc3c2=O)cc1,-37.1% (active)
20,COc1ccc2c(c1)sc1nc(-c3ccccc3)c(-c3cccnc3)n12,120%

row,SMILES,growth
1,CCCCCCCCCCCCCCCCCC(=O)OCCCCCCC,127%
2,CN(C)CCOc1nc2ccccc2c2c1-c1ccc(Cl)cc1C2=O,-9.67% (active)
3,CCOC1(OCC)OC(c2ccccc2)=C(C#N)C(/C=C\c2ccccc2)C1(OCC)OCC (stereo not given),95.3%
4,O=C(NN1C(=O)CSC1c1ccc(Cl)cc1)c1cccnc1 (stereo not given),109%
5,O=C(O)CCCCSc1ncnc2nc[nH]c12,92.4%
6,c1ccc2c(c1)oc1c3cccnc3ccc21,96.9%
7,COc1ccc(-c2nc(-c3nc4ccc(OC)cc4[nH]3)cc3c2[nH]c2ccccc23)cc1,11.2%
8,CCOC(=O)CNC(=O)CCCCSc1ncnc2nc[nH]c12,97.6%
9,Cc1ccc(NC(=O)Nc2nc3ccccc3s2)cc1NC(=O)Nc1nc2ccccc2s1,98.5%
10,COC(=O)c1c(-c2ccccc2)csc1NC(=O)c1c(-c2ccccc2)noc1C,61.2%
11,COc1cc(OC)cc(-c2cncn2-c2ccc(-c3nc4cc(OC)cc(OC)c4s3)cc2)c1,81.1%
12,O=C(Nc1ccncc1)C(=O)c1cn(S(=O)(=O)c2ccc(F)cc2)c2ccccc12,11.2%
13,c1ccc2c(-c3nc(N4CCOCC4)c4c5c(sc4n3)CCCCCC5)cccc2c1,104%
14,CN1CCCNc2c(c(=O)c2=O)NCCCN(C)CCCNc2c(c(=O)c2=O)NCCCN(C)CCCNc2c(c(=O)c2=O)NCCCN(C)CCCNc2c(c(=O)c2=O)NCCCN(C)CCCNc2c(c(=O)c2=O)NCCCN(C)CCCNc2c(c(=O)c2=O)NCCCN(C)CCCNc2c(c(=O)c2=O)NCCC1,76.6%
15,CCN(CC)CCCC(C)Nc1nc(-c2ccc(OC)cc2)nc2cc(Cl)ccc12 (stereo not given),98.2%
16,O=C1/C(=C\c2ccc(Cl)cc2)CN(C(=O)c2ccccc2)C/C1=C\c1ccc(Cl)cc1,87.1%
17,COc1cc(Cl)cc(-c2nn(-c3cccc(NC(=O)c4ccc(N5CCOCC5)c(C(F)(F)F)c4)c3)cc2-c2ccncc2)c1,64.9%
18,OCC1OC(n2cnc3c(N/N=C\c4ccccn4)ncnc32)C(O)C1O (stereo not given),58.2%
19,Cc1cc(N(CCCNc2ccnc3cc(Cl)ccc23)Cc2ccc3c(c2)OCO3)nc(N2CCCCC2)n1,-67.5% (active)
20,COc1ccc(C2=Nc3c(C)nn(-c4ccccc4)c3NC(c3ccc(Oc4ccnc5cc(Cl)ccc45)c(OC)c3)C2)cc1 (stereo not given),90.9%
